These results are taken from PubChem BioAssay (Tox21).

The nature of assay [1]: qHTS assay to identify small molecule antagonists of the thyroid receptor (TR) signaling pathway - cell viability counter screen (AID 743064). Note: nearly all actives have a fitted effect of over 50% in size. Note: potency is the fitted concentration of half-maximal effect. Summed up: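 Counter screen for cytotoxicity: compound plus T3 (1 nM final) on GH3.TRE-Luc cells, 23.5 h at 37 °C, then fluorescence viability readout with CellTiter-Fluor.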
In general terms: qHTS replaces the single test concentration by a dilution series.

A short description of assay [2]: qHTS assay to identify small molecule antagonists of the thyroid receptor (TR) signaling pathway (AID 743065). Note: nearly all actives have a fitted effect of over 55% in size. Note: potency is the fitted concentration of half-maximal effect. Summed up: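 GH3.TRE-Luc rat pituitary cells carrying two TR response elements driving luciferase were plated for 4 h, given compound plus 1 nM T3 (final), and incubated 23.5 h at 37 C. ONE-Glo luminescence measured reporter inhibition; CellTiter-Fluor fluorescence tracked cytotoxicity.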

Assay [3] deals with thyroid hormone receptor (rat, GH3 cells). In words: qHTS assay to identify small molecule agonists of the thyroid receptor (TR) signaling pathway (AID 743066; calls by dose curve).
Assay [4] in a line: qHTS assay to identify small molecule antagonists of the estrogen receptor alpha (ER-alpha) signaling pathway - cell viability counter screen (AID 743074; calls by dose curve;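 note: HEK293 cells carrying ER-alpha-UAS-bla reporter stimulated with 17beta-estradiol; nearly all actives have a fitted effect of over 45% in size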; note: potency is the fitted concentration of half-maximal effect).
Assay [5] in a line: qHTS assay to identify small molecule antagonists of the estrogen receptor alpha (ER-alpha) signaling pathway using the BG1 cell line - cell viability counter screen (AID 743081).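 Note: compound given together with 17beta-estradiol as the ER stimulus; nearly all actives have a fitted effect of over 45% in size.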 Note: potency is the fitted concentration of half-maximal effect.
The target of assay [6] is Aromatase (Homo sapiens) (UniProt P11511). As to the kind of experiment: qHTS assay to identify aromatase inhibitors (AID 743083). Note: nearly all actives have a fitted effect of over 55% in size. Note: potency is the fitted concentration of half-maximal effect.
Assay [7] in a line: qHTS assay to identify aromatase inhibitors - cell viability counter screen (AID 743084).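 Note: cells stimulated with testosterone during compound exposure; nearly all actives have a fitted effect of over 55% in size.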 Note: potency is the fitted concentration of half-maximal effect.
For assay [8], the target named is Aryl hydrocarbon receptor (Homo sapiens) (UniProt P35869). As to the kind of experiment: qHTS assay to identify small molecule that activate the aryl hydrocarbon receptor (AhR) signaling pathway (AID 743085).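 Note: HG2L7.5c1 human HepG2 liver cells with stably integrated DRE-driven firefly reporter; nearly all actives have a fitted effect of over 15% in size.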 The procedure, abridged: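 Measured in HG2L7.5c1 cells: CellTiter-Fluor signal (30 min incubation, 37C) for viability, then luciferase luminescence (30 min, room temperature). Compound contact time was 24 h at 37C, following a 5 h pre-incubation.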

Assay [9] in a line: qHTS assay to identify small molecule that activate the aryl hydrocarbon receptor (AhR) signaling pathway - cell viability counter screen (AID 743086). Note: nearly all actives have a fitted effect of over 45% in size. Note: potency is the fitted concentration of half-maximal effect. The procedure, abridged: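 HepG2-AhR-luc (HG2L7.5c1) cells, 4000/well, were preincubated 5 h at 37C, exposed to compound in qHTS format for 24 hr at 37C, then given CellTiter-Fluor for 30 min; viability was read as fluorescence in the reporter wells.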

Assay [10] has as its target Peroxisome proliferator-activated receptor gamma (Homo sapiens) (UniProt P37231). In words: qHTS assay to identify small molecule agonists of the peroxisome proliferator-activated receptor gamma (PPARg) signaling pathway (AID 743094; active = well fitted activation curve with a large enough effect in the signal ratio in the repeat runs, not every such curve was filed as active; inconclusive = weak or mixed curves, or effect the other way; inactive = no such curve, though single readings can be large or run the other way; the % refers to the signal ratio). Summed up:
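Quantitative HTS agonist mode: stable HEK293H line with UAS-beta-lactamase reporter under PPARg control, 17 h compound exposure at 37C, fluorescence after 1 h FRET substrate loading at room temperature.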

Assay [11] has the same target. In words: qHTS assay to identify small molecule antagonists of the peroxisome proliferator-activated receptor gamma (PPARg) signaling pathway (AID 743191; calls by dose curve; note: nearly all actives have a fitted effect of over 30% in size; note: potency is the fitted concentration of half-maximal effect). The procedure, abridged:
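GeneBLAzer PPARg UAS-bla HEK293H cells carrying a UAS-driven beta-lactamase reporter were plated at 3000 cells/well, preincubated 5 h at 37C, then given compound for 17 h at 37C; LiveBLAzer B/G FRET substrate was read after 1 h at room temperature.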

Assay [12] is described as follows: qHTS assay to identify small molecule antagonists of the peroxisome proliferator-activated receptor gamma (PPARg) signaling pathway - cell viability counter screen (AID 743194). Note: nearly all actives have a fitted effect of over 55% in size. Note: potency is the fitted concentration of half-maximal effect. To be noted: Potency: co-treated with 50 nM rosiglitazone unless noted. Summed up: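 PPARg-UAS-bla HEK293H cells were plated, rested 5 h at 37 C, then treated with compounds plus rosiglitazone (50 nM final) for 17 h at 37 C; viability was then read by CellTiter-Glo luminescence after 30 min at room temperature.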

Assay [13] in a line: qHTS assay for small molecule agonists of the antioxidant response element (ARE) signaling pathway (AID 743202; active = well fitted activation curve with a large enough effect in the signal ratio in the repeat runs, not every such curve was filed as active; inconclusive = weak or mixed curves, or effect the other way; inactive = no such curve, though single readings can be large or run the other way; the % refers to the signal ratio; note: potency is the fitted concentration of half-maximal effect). The procedure, abridged:
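Compounds delivered in DMSO to ARE-bla HepG2 cells (2,000 cells/well, pre-incubated 5 h) and left 16 h at 37 C. LiveBLAzer B/G FRET substrate then added for 2 h at RT before fluorescence reading.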

Assay [14] in a line: qHTS assay for small molecule agonists of the antioxidant response element (ARE) signaling pathway - cell viability counter screen (AID 743203; calls by dose curve; note: nearly all actives have a fitted effect of over 55% in size; note: potency is the fitted concentration of half-maximal effect). Summed up:
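Seeded at 2,000 cells/well, ARE-bla HepG2 cells were incubated 5 hrs before compound addition. After 16 hrs of treatment at 37C with 5% CO2, CellTiter-Glo reagent was added and luminescence read 30 min later.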

The nature of assay [15]: qHTS assay for small molecule activators of the heat shock response signaling pathway - cell viability counter screen (AID 743209). Note: nearly all actives have a fitted effect of over 50% in size. Note: potency is the fitted concentration of half-maximal effect. The procedure, abridged: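 First, HSE-bla HeLa cells were seeded at 1500 cells/well and kept overnight at 37 C. Next, compounds were pinned in and incubated 5 h. After the FRET substrate step, CellTiter-Glo was added and luminescence read 30 min later.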

Assay [16] in a line: qHTS assay for small molecule activators of the heat shock response signaling pathway (AID 743210; active = well fitted activation curve with a large enough effect in the signal ratio in the repeat runs, with a control signal flat, not every such curve was filed as active; inconclusive = weak or mixed curves; the % refers to the signal ratio;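 note: HeLa cells with beta-lactamase reporter driven by heat shock elements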). The procedure, abridged: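 Reporter gene assay: HeLa cells stably bearing an HSE-bla construct, compound treatment 5 h at 37 C, LiveBLAzer substrate 2.5 h at RT, fluorescence intensity.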
Assay [17] concerns the target Estrogen receptor (Homo sapiens) (UniProt P03372). In words: qHTS assay to identify small molecule agonists of the estrogen receptor alpha (ER-alpha) signaling pathway (AID 743075; calls by dose curve;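 note: HEK293 GripTite cells with ER-alpha and UAS-driven beta-lactamase reporter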).
Assay [18] can be described thus: qHTS assay to identify small molecule antagonists of the estrogen receptor alpha (ER-alpha) signaling pathway using the BG1 cell line (AID 743080; calls by dose curve;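 note: BG1 cells stimulated with 17beta-estradiol alongside compound; nearly all actives have a fitted effect of over 25% in size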; note: potency is the fitted concentration of half-maximal effect). Summed up: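 Luminescence from a 4×ERE-luciferase reporter in BG1-Luc-4E2 cells served as read-out. Cells, pre-cultured 5 days in stripped-serum phenol-red-free medium, were exposed to compound with 17beta-estradiol co-stimulation for 21.5 h at 37 C.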

The target in assay [19] is Estrogen receptor (Homo sapiens) (UniProt P03372). As to the kind of experiment: qHTS assay to identify small molecule antagonists of the estrogen receptor alpha (ER-alpha) signaling pathway (AID 743069; active = well fitted curve in the direction sought with a large enough effect in the signal ratio in the repeat runs, not every such curve was filed as active; inconclusive = weak or mixed curves, or effect the other way; inactive = no such curve, though single readings can be large or run the other way; the % refers to the signal ratio; note: potency is the fitted concentration of half-maximal effect). The procedure, abridged: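 Estradiol-stimulated ER-alpha-UAS-bla HEK293 cells, 18 hr compound exposure at 37C. LiveBLAzer B/G substrate, 2 hr RT, fluorescence read.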

For assay [20] the target is unchanged. In words: qHTS assay to identify small molecule agonists of the estrogen receptor alpha (ER-alpha) signaling pathway using the BG1 cell line (AID 743079). Note: nearly all actives have a fitted effect of over 20% in size. Particulars: BG1Luc4E2 cells, ERE-luciferase agonist, 22 h; activation: at 70.3 µM (top of the series) unless noted.

Where “and” joins values, the source holds several entries; their conditions need not be identical. Equal entries are not always repeated. A structure can be active in one record and inactive in another. Calls of active or inactive are those of the source. Unless noted, calls come from the whole dose curve; as a rule, active = well fitted curve in the direction sought with a large enough effect in the repeat runs; inconclusive = weak or mixed curves; inactive = no such curve, though single readings can be large; an effect the other way counts as inactive or inconclusive.

Sequence of Aromatase (Homo sapiens) (P11511 whole entry, looked up): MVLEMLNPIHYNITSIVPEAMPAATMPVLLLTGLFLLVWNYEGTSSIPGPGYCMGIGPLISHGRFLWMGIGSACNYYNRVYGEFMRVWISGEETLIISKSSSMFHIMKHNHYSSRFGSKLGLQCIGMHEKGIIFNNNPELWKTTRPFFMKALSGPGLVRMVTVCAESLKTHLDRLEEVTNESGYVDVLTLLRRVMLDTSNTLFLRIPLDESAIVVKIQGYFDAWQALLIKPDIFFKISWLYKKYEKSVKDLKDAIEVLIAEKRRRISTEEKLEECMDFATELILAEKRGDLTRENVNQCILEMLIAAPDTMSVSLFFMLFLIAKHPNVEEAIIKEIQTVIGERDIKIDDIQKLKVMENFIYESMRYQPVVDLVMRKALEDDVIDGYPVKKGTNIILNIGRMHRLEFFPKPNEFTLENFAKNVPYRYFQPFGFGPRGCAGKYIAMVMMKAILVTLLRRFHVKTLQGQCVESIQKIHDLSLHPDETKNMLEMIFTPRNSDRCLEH
Sequence of Estrogen receptor (Homo sapiens) (P03372 whole entry, looked up): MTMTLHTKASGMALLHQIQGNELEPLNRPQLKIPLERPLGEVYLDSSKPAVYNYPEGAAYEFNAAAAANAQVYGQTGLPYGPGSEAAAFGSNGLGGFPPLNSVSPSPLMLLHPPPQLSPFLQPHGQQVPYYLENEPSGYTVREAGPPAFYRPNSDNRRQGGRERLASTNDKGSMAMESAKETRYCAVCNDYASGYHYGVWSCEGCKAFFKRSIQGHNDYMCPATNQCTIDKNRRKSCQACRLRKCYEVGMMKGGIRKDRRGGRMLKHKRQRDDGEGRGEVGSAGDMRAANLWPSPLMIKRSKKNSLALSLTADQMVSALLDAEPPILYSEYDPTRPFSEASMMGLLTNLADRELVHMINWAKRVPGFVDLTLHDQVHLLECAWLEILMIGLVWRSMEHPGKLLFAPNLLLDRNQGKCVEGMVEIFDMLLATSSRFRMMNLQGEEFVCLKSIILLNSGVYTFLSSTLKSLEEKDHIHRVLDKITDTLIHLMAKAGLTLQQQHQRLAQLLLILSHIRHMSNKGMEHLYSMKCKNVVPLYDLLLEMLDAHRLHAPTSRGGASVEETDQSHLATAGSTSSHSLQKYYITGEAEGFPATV
Sequence of Aryl hydrocarbon receptor (Homo sapiens) (P35869 whole entry, looked up): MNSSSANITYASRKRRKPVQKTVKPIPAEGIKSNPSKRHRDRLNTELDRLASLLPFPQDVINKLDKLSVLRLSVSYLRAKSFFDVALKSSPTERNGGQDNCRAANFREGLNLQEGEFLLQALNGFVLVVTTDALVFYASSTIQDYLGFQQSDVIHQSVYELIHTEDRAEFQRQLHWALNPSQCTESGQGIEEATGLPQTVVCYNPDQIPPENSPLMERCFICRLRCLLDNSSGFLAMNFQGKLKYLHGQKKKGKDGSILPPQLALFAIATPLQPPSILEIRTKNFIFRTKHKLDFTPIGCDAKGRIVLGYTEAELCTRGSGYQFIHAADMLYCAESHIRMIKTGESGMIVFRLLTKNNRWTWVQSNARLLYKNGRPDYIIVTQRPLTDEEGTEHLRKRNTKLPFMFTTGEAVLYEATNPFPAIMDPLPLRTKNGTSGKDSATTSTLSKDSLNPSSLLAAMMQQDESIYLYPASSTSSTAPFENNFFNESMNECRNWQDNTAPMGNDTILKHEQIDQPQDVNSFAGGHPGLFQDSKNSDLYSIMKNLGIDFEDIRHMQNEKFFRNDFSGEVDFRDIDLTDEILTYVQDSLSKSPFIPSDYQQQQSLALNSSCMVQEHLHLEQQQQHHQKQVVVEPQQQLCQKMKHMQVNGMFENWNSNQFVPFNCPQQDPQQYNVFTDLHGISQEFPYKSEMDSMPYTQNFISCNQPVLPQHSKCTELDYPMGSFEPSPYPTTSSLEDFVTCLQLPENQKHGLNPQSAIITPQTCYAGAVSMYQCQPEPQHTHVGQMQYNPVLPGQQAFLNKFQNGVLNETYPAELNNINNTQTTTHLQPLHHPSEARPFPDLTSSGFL
Sequence of Peroxisome proliferator-activated receptor gamma (Homo sapiens) (P37231 whole entry, looked up): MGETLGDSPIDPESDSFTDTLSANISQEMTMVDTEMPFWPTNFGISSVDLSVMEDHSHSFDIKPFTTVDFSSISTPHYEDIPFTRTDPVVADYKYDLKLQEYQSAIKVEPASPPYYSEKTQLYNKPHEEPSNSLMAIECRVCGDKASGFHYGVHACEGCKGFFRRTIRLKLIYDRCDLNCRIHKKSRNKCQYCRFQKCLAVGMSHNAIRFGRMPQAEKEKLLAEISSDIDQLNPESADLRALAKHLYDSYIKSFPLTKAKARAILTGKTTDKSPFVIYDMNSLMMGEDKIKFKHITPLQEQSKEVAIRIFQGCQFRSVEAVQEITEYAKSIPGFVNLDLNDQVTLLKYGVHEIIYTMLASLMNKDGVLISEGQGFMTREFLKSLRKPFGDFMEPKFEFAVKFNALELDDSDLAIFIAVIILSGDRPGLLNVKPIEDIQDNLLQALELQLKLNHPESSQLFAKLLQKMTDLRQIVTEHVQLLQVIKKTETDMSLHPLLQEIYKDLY

Turning to `CC1CC(=O)O1` (stereo unspecified), the Potency result in assay [1], in [2], in assay [3], in assay [4], in assay [5] and in assay [6] was “inactive” each time. In addition, the Potency result in [7], in assay [8], in assay [9], in assay [10], in assay [11] and in assay [12] was “inactive” in each case. In addition, the Potency entry in assay [13], in [14], in [15] and in [16] was “inactive” each time.

Turning to `CC(C)(O)C(=O)Nc1ccc([N+](=O)[O-])c(C(F)(F)F)c1`, the Potency result in [1], in [3], in [4], in assay [17], in assay [6] and in [7] was “inactive” in each case. In addition, the Potency result in assay [8], in [9], in [12], in assay [14], in assay [15] and in [16] was “inactive” each time. For the same compound, the Potency in assay [2] was 62.4 µM (active); in assay [18], 55.6 µM (active); in [13], 27.9 µM (active) and 22.4 µM (active).

As for `COP(=S)(OC)Oc1ccc(Sc2ccc(OP(=S)(OC)OC)cc2)cc1`, the Potency result in assay [1], in assay [2], in assay [3], in [4], in assay [17] and in assay [5] was “inactive” each time. Besides, the Potency entry in [6], in [7], in assay [8], in assay [9], in assay [10] and in assay [12] was “inactive” in each case. Further, the Potency entry in [13] and in [15] was “inactive” each time. Also, the Potency in [19] was 21.9 µM [inconclusive] (active); in [18], 29.8 µM (active); in assay [14], 43.3 µM (active) and inactive.

Turning to `Oc1ccc(Cl)cc1Cl`, the Potency result in assay [1], in [2], in [3], in [19], in assay [17] and in [20] was “inactive” each time. The Potency result in assay [18], in assay [5], in [6], in assay [7], in assay [8] and in assay [9] was “inactive” each time. The Potency result in assay [10], in assay [11], in assay [12], in assay [13], in assay [14] and in [15] was “inactive” each time. The Potency result in assay [16] is “inactive”.

As to `C=CC(Cl)CCl` (stereo unspecified), the Potency result in assay [1], in assay [2], in assay [3], in assay [4], in assay [5] and in [6] was “inactive” in each case. The Potency result in [7], in assay [8], in [9], in assay [10], in [11] and in [12] was “inactive” each time. In addition, the Potency entry in assay [13], in assay [14], in [15] and in assay [16] was “inactive” in each case.

In the case of `O=[N+]([O-])c1ccc(Cl)c([N+](=O)[O-])c1`, the Potency was 15.6 µM (active) and 6.11 µM (active) in assay [1]; 4.39 µM (active) and 4.86 µM (active) in [2]; 49.7 µM (active) and 24.5 µM (active) in assay [4]; 62.1 µM (active) and 61.1 µM (active) in [5]; 6.21 µM (active) and 8.63 µM (active) in [6]; 6.21 µM (active) and 6.86 µM (active) in [7]. Further, the Potency in assay [9] is 24.7 µM (active) and 27.3 µM (active); in [11], 8.85 µM (active) and 8.71 µM (active); in [12], 11.1 µM (active) and 9.77 µM (active); in assay [14], 12.4 µM (active) and 6.86 µM (active); in assay [15], 9.92 µM (active) and 4.9 µM (active). Further, the Potency result in assay [3], in [17] and in assay [8] was “inactive” in each case.

`Cc1ccc([N+](=O)[O-])cc1`: the Potency result in assay [1], in [2], in [3], in [19], in assay [17] and in assay [20] was “inactive” each time. Also, the Potency result in assay [18], in [5], in [6], in assay [7], in assay [8] and in [9] was “inactive” throughout. Also, the Potency entry in [10], in [11], in assay [12], in assay [13], in [14] and in assay [15] was “inactive” each time. Moreover, the Potency entry in [16] is “inactive”.
